Measurements taken from PubChem BioAssay AID1159580 (chemical genetic matrix, 2015).
The whole screen tested about 5,500 compounds, of which about 2,000 (36%) were called active. Roughly 18% stayed inconclusive and do not appear here. The list shows a part of the results. A number with no mark means an inactive call. Rule as the data show it: active = normalized growth mostly below about 0.91 (no sharp cut-off); inconclusive = no clear call, values can overlap the other calls; inactive = mostly above about 0.92.

Test: chemical genetic growth profiling, strain panel (AID 1159580);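 also: tested at 20 µM; growth read once vehicle control cultures reached saturation at 30 °C; 1 = growth at the plate median or of vehicle wells; lower values mean less growth of the strain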
Settings: growth OD
[1] = S. cerevisiae deletion strains, locus YAL013W, strain DEP1, active compounds read low
[2] = S. cerevisiae deletion strains, locus YBR229C, strain ROT2, active compounds read low
[3] = S. cerevisiae deletion strains, locus YCL061C, strain MRC1, active compounds read low
[4] = S. cerevisiae deletion strains, locus YDL101C, strain DUN1, active compounds read low
[5] = S. cerevisiae deletion strains, locus YDL134C, strain PPH21, active compounds read low
[6] = S. cerevisiae deletion strains, locus YDR150W, strain NUM1, active compounds read low
[7] = S. cerevisiae deletion strains, locus YEL061C, strain CIN8, active compounds read low
[8] = S. cerevisiae deletion strains, locus YGR078C, strain PAC10, active compounds read low
[9] = S. cerevisiae deletion strains, locus YHR030C, strain SLT2, active compounds read low
[10] = S. cerevisiae deletion strains, locus YHR087W, strain rtc3, active compounds read low
[11] = S. cerevisiae deletion strains, locus YJR043C, strain POL32, active compounds read low
[12] = S. cerevisiae deletion strains, locus YJR075W, strain HOC1, active compounds read low
[13] = S. cerevisiae deletion strains, locus YLR039C, strain RIC1, active compounds read low
[14] = S. cerevisiae deletion strains, locus YLR058C, strain SHM2 (second series), active compounds read low
[15] = S. cerevisiae deletion strains, locus YLR085C, strain ARP6, active compounds read low
[16] = S. cerevisiae deletion strains, locus YLR262C, strain YPT6, active compounds read low
[17] = S. cerevisiae deletion strains, locus YML094W, strain GIM5, active compounds read low
[18] = S. cerevisiae deletion strains, locus YMR219W, strain ESC1, active compounds read low
[19] = S. cerevisiae deletion strains, locus YMR263W, strain SAP30, active compounds read low
[20] = S. cerevisiae deletion strains, locus YNL153C, strain GIM3, active compounds read low
[21] = S. cerevisiae deletion strains, locus YNL298W, strain CLA4 (second series), active compounds read low
[22] = S. cerevisiae deletion strains, locus YNL322C, strain KRE1, active compounds read low
[23] = S. cerevisiae deletion strains, locus YNR030W, strain Alg12, active compounds read low
[24] = S. cerevisiae deletion strains, locus YOL006C, strain TOP1, active compounds read low
[25] = S. cerevisiae deletion strains, locus YPL055C, strain LGE1, active compounds read low
[26] = S. cerevisiae deletion strains, locus YPL241C, strain CIN2, active compounds read low
[27] = S. cerevisiae deletion strains, locus YPR135W, strain CTF4, active compounds read low

SMILES: Clc1ccc(-c2csc(-c3ccno3)n2)s1
- normalized growth [1]: 0.942
- normalized growth [2]: 0.958
- normalized growth [3]: 0.985
- normalized growth [4]: 0.915
- normalized growth [5]: 0.565 (active)
- normalized growth [6]: 1.01
- normalized growth [7]: 0.89 (active)
- normalized growth [8]: 0.96
- normalized growth [9]: 0.484 (active)
- normalized growth [10]: 0.954
- normalized growth [11]: 1.01
- normalized growth [12]: 0.929
- normalized growth [13]: 0.57 (active)
- normalized growth [14]: 0.932 (active)
- normalized growth [15]: 0.644 (active)
- normalized growth [16]: 0.777 (active)
- normalized growth [17]: 0.868
- normalized growth [18]: 0.937 (active)
- normalized growth [19]: 0.952
- normalized growth (S. cerevisiae deletion strains, locus YMR307W, strain GAS1, active compounds read low): 0.702
- normalized growth (S. cerevisiae deletion strains, locus YNL128W, strain TEP1, active compounds read low): 0.939
- normalized growth [20]: 1
- normalized growth [21]: 0.899
- normalized growth [22]: 0.97
- normalized growth [23]: 0.9
- normalized growth [24]: 0.655 (active)
- normalized growth [25]: 0.851
- normalized growth [26]: 0.81 (active)
- normalized growth [27]: 0.741

SMILES: Clc1cccc(-c2csc(Nc3cccnc3)n2)c1
- normalized growth [1]: 0.935
- normalized growth [2]: 0.998
- normalized growth [3]: 0.957
- normalized growth [4]: 1.04
- normalized growth [5]: 0.997
- normalized growth [6]: 0.954
- normalized growth [7]: 0.993
- normalized growth [8]: 0.979
- normalized growth (S. cerevisiae deletion strains, locus YGR229C, strain SMI1, active compounds read low): 1
- normalized growth [9]: 0.729
- normalized growth [10]: 0.974
- normalized growth (S. cerevisiae deletion strains, locus YJL187C, strain SWE1, active compounds read low): 0.957
- normalized growth [11]: 0.921
- normalized growth [12]: 0.978
- normalized growth [13]: 0.951
- normalized growth [14]: 0.99
- normalized growth [15]: 0.839
- normalized growth [16]: 1
- normalized growth [17]: 0.971
- normalized growth [18]: 0.992
- normalized growth [19]: 0.914
- normalized growth [20]: 0.971
- normalized growth [21]: 0.881
- normalized growth [22]: 1
- normalized growth [23]: 0.968
- normalized growth [24]: 0.979
- normalized growth [25]: 0.839
- normalized growth [26]: 0.915
- normalized growth [27]: 0.884
- normalized growth (S. cerevisiae strains, strain wild type, active compounds read low): 0.997
